An excerpt weighted towards active compounds, which were near 17% of everything screened.
DT40 TDP1 no CPT: qHTS for Inhibitors of human tyrosyl-DNA phosphodiesterase 1 (TDP1): qHTS in cells in absence of CPT | DT40 Tdp1-/- hTDP1 cells, no CPT, ATP luminescence, 48 h | Potency, µM (top dose mostly 46.2 µM), most hits filed as inhibitors | 420,000 compounds, 15% hits | AID 686978, 2013; further: nearly all actives have a fitted effect of over 55% in size
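A cellular qHTS used chicken DT40 cells lacking endogenous Tdp1 but carrying stably transfected human TDP1. Compounds were applied without camptothecin, and cell growth kinetics were judged by ATP-dependent luminescence after ≥48 hr.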
ClpP mod: qHTS Assay for Activators of ClpP; ATP-dependent Clp protease proteolytic subunit (Bacillus subtilis (strain 168)), P80244; purified B. subtilis ClpP, FRET peptide cleavage, 20 min; Potency, µM (series often up to 57.5 µM); 340,000 compounds, 1.9% hits; AID 651965, 2013; active means well fitted falling curve with a large enough effect; inconclusive means small, poorly fitted or top-dose-only effect; inactive means no such curve, though single readings can be large or run the other way; further: the source files actives as falling curves though it sought activators and does not explain the sign; nearly all actives have a fitted effect of over 65% in size
Target sequence (P80244 whole entry, looked up): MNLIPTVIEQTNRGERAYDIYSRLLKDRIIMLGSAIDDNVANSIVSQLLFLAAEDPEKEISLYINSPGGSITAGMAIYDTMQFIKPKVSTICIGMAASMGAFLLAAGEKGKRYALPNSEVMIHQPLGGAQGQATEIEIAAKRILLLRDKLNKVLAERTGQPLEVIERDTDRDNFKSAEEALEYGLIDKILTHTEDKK
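Purified B. subtilis ClpP, 10 microg/mL final in Tris/HCl pH8 with KCl, BSA, glycerol and Tween-20, cleaved an Abz/nitrotyrosine-quenched decapeptide. Fluorescence (ex 320, em 430) was read at 0 and 20 min at room temperature. Delta was normalized to 5.8 microM ADEP and DMSO/no-enzyme controls.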
DT40 TDP1 CPT: growth inhibition of DT40 Tdp1-/-;hTDP1 cells with camptothecin (screen for TDP1 inhibitors); chicken DT40 Tdp1-/-;hTDP1 cells + 20 nM CPT, ATP luminescence, 48 h; Potency, µM (doses to about 46.2 µM), actives largely listed as inhibitors; 420,000 compounds, 12% hits; AID 686979; further: nearly all actives have a fitted effect of over 55% in size
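Chicken DT40 Tdp1-/- cells stably complemented with human TDP1 were seeded at 400 cells/well in medium containing 20 nM camptothecin, exposed to pin-transferred compounds, and grown at 37 °C for at least 48 hr. Viability was read as ATP luminescence.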
TDP1 inh: inhibitors of human tyrosyl-DNA phosphodiesterase TDP1; Q9NUW8; recombinant TDP1, AlphaScreen DNA substrate cleavage; Potency, µM (titrated, usually from 130 µM), most hits filed as inhibitors; 350,000 compounds, 0.28% hits; AID 485290; further: nearly all actives have a fitted effect of over 40% in size
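Compounds were preincubated with Tdp1 (1 nM final) for 15 min at room temperature before substrate (15 nM final) started a 5 min reaction; beads (10 ug/ml final) were then added for 10 min before AlphaScreen detection.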
Hits are given with their value; . = inactive; ? = inconclusive; / = no result shown; ! = a repeat was not active; [ ] = remark or other dose. Unless noted, the call rests on the fitted dose curve; in most records, active means well fitted curve in the direction sought with a large enough effect; inconclusive means small, poorly fitted or top-dose-only effect, or another doubt; inactive means no such curve, though single readings can be large; an effect the other way counts as inactive or inconclusive.

SMILES | DT40 TDP1 no CPT | ClpP mod | DT40 TDP1 CPT | TDP1 inh
O=C1N=c2ccccc2=C1c1c(O)n(-c2cccc(F)c2)[nH]c1=O | ? | . | 20.6µM | .
O=C1C2C3C=CC(C3)C2C(=O)N1c1ncn[nH]1 (stereo not given) | . | . | . | 15.8µM
FC(F)(F)c1ccccc1-c1nc(NCc2cccnc2)c2ccccc2n1 | . | / | . | /
COC(=O)c1ccc(-n2c(CCC(=O)O)ccc2-c2ccccc2)cc1 | . | . | . | /
O=C1C2CC3CC1CC(O)(C3)C2 | . | / | . | /
O=[N+]([O-])c1ccccc1/C=C/c1ccnc2ccccc12 | 14µM | . | ? | /
O=C(Nc1ccc2oc(-c3cccc(Cl)c3Cl)nc2c1)c1cccc(Br)c1 | ? | . | 13µM | .[12.3 µM]
O=C1NCCN(CC2CCN(CCc3ccccc3)CC2)C1=O | . | . | . | /
COc1ccc(Cc2noc(CN3CCN(c4ccc(Cl)cn4)CC3)n2)cc1OC | 18.4µM | . | ? | .
CN(C)S(=O)(=O)c1cc(NC(=O)C2=COCCO2)ccc1Cl | . | . | . | .
CCOc1ccc(/C=N/NC(=O)c2cc3c(OC)cccc3[nH]2)cc1 | 23µM | . | 18µM | /
COc1ccc(NC(=O)c2cccnc2SC)cc1S(=O)(=O)N1CCCCC1 | ? | . | . | .
N#Cc1ccc(N/N=C/c2cn(-c3ccccc3)nc2-c2ccccc2)c([N+](=O)[O-])c1 | 8.2µM | . | 3.66µM | .
CCCCCCNC(=O)Nc1ccc(S(=O)(=O)Nc2ccc(CCNC[C@H](O)COc3ccc(O)cc3)cc2)cc1 | / | / | / | .
COc1cc(/C=N/N2CCN(C3c4ccccc4-c4ccccc43)CC2)cc(OC)c1OC | 14.6µM | . | 16.4µM | .
O=[N+]([O-])c1ccc(N=NN(CCO)CCO)cc1 | . | . | . | .
CC1CCN(C2=C(NS(=O)(=O)c3ccc(Cl)cc3)C(=O)c3ccccc3C2=O)CC1 | . | / | . | .
O=S(=O)(c1cccc(Cl)c1)N1CCN(c2nc(-c3cccs3)nc3ccccc23)CC1 | ? | 14µM! | ? | .
CN1CCCCCC1=Nc1ccc([N+](=O)[O-])cc1 | . | 11µM | . | /
O=c1[nH]c(=O)n(C2CCCO2)cc1F (stereo not given) | . | . | . | .
Cc1ccc(S(=O)(=O)NC(C)(C)CN2CCC(Cc3ccccc3)CC2)cc1 | 18.4µM | . | 16.4µM | /
Cc1ccc(NC(=O)c2cnn3c2NC(c2ccccc2)=CC3c2ccccc2)cc1 (stereo not given) | ? | . | 10µM | .
Cc1cc(C)cc(NC(=O)COC(=O)COc2ccc(N(C)S(=O)(=O)c3cccs3)cc2)c1 | . | . | . | .
Cc1ccccc1CN1CCN(S(C)(=O)=O)CC1 | . | . | . | .
CCCC(=O)Nc1ccccc1-c1nnn(CC(=O)Nc2ccc(OCC)cc2)n1 | 20.6µM | . | ? | .
SMILES | DT40 TDP1 no CPT | ClpP mod | DT40 TDP1 CPT | TDP1 inh
CC(C)c1ccc(NC(=O)CCNS(=O)(=O)c2ccc3c(c2)oc(=O)n3C)cc1 | . | . | . | .
NC(Cc1ccccc1)C(=O)O (stereo not given) | . | / | . | /
CCOCCc1nnc(NC(=O)C(C)Oc2ccccc2)s1 (stereo not given) | . | . | . | .
CC1=C(C(=O)N2CCCCCC2)CC(CC(=O)NC2CCCC2)C(=O)N1Cc1ccc(C(C)(C)C)cc1 (stereo not given) | ? | . | ? | /
Cc1ccc2c(c1)nnn2C1CCN(CC(=O)NCCc2ccccc2)CC1 | ? | . | ? | .
CCc1nc2ccc(C(=O)NCCc3ccccn3)cn2c1N(CC)Cc1cccc(Br)c1 | 9.2µM | . | 8.2µM | /
COc1cc(-c2cc(OC)c3c(C)oc(C)c3c(=O)c2)ccc1OC(=O)c1ccccc1F | 20.6µM | . | 8.2µM | .
CC(C)Oc1ccccc1-c1nc(SCC(=O)c2ccc(F)cc2)n[nH]1 | 16.4µM | . | 20.6µM | .
Cc1oc2ccc(O)c(CN(C)C)c2c1C(=O)c1ccccc1 | ? | / | ? | .
Cc1csc(SCC(=O)Nc2ccc(S(=O)(=O)N3CCCC3)cc2)n1 | . | . | 18µM | .
